Among the data in ChEMBL document CHEMBL2218924, “A broad activity screen in support of a chemogenomic map for kinase signalling research and drug discovery” (Biochem J, 2013) are residual activity values, retold here.

Test [1] concerns the target T1, Dual specificity tyrosine-phosphorylation-regulated kinase 2 (Homo sapiens) (UniProt Q92630).
T1 sequence (whole entry): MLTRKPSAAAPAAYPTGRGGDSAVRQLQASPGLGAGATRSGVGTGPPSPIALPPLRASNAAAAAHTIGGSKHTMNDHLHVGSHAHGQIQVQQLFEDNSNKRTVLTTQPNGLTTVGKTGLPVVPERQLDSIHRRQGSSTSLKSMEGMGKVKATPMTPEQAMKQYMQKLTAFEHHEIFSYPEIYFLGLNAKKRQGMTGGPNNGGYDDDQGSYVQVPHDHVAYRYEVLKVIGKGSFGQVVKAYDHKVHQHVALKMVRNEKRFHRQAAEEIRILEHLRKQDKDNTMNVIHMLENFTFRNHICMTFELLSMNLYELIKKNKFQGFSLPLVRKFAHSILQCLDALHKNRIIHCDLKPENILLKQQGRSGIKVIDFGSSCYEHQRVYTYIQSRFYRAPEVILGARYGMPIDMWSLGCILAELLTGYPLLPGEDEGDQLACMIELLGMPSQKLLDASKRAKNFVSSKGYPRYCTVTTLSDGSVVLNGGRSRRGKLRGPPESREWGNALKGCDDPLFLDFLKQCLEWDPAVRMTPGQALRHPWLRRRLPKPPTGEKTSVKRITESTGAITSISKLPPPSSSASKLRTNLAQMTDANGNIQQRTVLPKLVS
The following applies: at 10 µM.

Test [2] has as its target T2, Ephrin type-A receptor 1 (Homo sapiens) (UniProt P21709).
T2 sequence (whole entry): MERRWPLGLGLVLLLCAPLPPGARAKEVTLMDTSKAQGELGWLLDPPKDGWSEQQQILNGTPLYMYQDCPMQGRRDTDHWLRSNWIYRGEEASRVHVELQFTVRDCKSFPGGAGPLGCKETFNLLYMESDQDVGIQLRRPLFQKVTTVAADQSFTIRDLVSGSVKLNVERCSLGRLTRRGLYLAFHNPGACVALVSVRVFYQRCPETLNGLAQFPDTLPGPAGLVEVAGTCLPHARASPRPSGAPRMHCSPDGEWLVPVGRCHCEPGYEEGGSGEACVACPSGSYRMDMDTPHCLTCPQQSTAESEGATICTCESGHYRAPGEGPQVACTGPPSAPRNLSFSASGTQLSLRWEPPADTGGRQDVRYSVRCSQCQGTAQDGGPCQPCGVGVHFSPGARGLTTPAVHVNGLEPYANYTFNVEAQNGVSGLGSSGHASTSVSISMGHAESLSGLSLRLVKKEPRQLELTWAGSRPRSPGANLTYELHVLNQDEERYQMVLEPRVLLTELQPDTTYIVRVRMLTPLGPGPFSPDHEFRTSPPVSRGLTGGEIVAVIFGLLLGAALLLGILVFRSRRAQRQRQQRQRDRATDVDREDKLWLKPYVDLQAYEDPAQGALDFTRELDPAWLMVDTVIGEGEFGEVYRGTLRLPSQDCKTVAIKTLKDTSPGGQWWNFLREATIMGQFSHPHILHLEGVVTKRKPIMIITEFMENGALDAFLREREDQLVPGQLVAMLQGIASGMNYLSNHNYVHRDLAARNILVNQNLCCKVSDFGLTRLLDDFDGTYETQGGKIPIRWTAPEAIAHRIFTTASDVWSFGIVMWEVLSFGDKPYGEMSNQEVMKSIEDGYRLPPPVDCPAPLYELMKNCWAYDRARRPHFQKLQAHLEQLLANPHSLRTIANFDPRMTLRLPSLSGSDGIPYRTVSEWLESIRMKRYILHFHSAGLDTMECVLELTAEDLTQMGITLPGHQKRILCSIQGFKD
The following applies: at 1 µM.

The target in test [3] is T2, Ephrin type-A receptor 1 (Homo sapiens). The following applies: at 10 µM.
Test [4] deals with Ephrin type-A receptor 2 (Homo sapiens) (UniProt P29317). The following applies: at 1 µM.
Ephrin type-A receptor 2 (Homo sapiens), sequence (P29317 whole entry): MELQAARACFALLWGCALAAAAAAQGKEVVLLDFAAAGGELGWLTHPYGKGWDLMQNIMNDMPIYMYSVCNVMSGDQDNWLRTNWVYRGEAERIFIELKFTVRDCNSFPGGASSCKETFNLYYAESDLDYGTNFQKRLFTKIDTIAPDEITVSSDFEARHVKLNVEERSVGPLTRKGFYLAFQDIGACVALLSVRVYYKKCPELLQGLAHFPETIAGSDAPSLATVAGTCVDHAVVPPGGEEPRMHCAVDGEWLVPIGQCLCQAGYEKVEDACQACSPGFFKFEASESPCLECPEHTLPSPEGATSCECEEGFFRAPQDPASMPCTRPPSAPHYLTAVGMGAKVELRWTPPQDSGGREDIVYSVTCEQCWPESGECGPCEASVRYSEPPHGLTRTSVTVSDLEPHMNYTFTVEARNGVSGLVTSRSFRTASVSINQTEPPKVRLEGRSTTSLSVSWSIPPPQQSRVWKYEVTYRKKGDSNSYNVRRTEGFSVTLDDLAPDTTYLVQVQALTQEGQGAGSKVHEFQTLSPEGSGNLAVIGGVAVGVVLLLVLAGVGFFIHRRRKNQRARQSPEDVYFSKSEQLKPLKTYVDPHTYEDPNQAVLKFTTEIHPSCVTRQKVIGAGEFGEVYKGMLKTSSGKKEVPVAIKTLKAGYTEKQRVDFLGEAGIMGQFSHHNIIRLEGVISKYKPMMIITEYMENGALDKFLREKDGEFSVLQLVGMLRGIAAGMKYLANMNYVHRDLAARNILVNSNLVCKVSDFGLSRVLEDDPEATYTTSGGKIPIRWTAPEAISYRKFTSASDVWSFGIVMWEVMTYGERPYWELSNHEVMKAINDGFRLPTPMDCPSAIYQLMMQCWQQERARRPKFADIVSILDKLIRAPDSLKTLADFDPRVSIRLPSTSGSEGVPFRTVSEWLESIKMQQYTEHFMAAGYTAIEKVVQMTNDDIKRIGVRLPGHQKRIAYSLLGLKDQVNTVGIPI
The target of test [5] is T3, Ephrin type-A receptor 3 (Homo sapiens) (UniProt P29320).
T3 sequence (whole entry): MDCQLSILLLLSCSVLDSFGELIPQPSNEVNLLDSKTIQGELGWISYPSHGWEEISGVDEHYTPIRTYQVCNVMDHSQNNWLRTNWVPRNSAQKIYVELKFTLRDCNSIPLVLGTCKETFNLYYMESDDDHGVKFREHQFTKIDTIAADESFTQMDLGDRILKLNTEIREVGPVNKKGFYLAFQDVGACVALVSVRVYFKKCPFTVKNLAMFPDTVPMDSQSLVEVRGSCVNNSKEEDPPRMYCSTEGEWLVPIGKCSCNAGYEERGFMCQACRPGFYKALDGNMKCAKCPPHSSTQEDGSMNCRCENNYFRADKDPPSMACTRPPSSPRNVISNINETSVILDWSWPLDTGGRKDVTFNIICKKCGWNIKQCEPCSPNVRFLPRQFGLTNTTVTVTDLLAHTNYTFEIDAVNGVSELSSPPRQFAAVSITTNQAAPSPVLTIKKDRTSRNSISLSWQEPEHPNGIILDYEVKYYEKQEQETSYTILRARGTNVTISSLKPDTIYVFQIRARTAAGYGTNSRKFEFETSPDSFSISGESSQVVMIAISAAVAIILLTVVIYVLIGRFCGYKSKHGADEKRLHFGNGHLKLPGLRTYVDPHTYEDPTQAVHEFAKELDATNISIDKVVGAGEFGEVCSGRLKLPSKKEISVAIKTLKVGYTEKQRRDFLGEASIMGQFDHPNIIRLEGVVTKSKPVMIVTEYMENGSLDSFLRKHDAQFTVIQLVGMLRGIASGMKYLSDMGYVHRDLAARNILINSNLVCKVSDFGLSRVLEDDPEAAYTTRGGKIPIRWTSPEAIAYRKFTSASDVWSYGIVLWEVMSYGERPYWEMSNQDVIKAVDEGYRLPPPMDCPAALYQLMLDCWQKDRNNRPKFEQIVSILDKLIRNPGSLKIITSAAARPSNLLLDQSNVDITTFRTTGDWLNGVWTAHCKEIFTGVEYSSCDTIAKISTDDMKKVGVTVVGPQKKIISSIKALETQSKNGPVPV
The note with it: at 1 µM.

The target of test [6] is T3, Ephrin type-A receptor 3 (Homo sapiens). The following applies: at 10 µM.
Test [7] has as its target Ephrin type-A receptor 4 (Homo sapiens) (UniProt P54764). The note with it: at 10 µM.
Test [8] concerns the target Ephrin type-A receptor 7 (Homo sapiens) (UniProt Q15375). The following applies: at 1 µM.
For test [9] the target is unchanged. The note with it: at 10 µM.
Test [10] addresses T4, Ephrin type-A receptor 8 (Homo sapiens) (UniProt P29322).
T4 sequence (whole entry): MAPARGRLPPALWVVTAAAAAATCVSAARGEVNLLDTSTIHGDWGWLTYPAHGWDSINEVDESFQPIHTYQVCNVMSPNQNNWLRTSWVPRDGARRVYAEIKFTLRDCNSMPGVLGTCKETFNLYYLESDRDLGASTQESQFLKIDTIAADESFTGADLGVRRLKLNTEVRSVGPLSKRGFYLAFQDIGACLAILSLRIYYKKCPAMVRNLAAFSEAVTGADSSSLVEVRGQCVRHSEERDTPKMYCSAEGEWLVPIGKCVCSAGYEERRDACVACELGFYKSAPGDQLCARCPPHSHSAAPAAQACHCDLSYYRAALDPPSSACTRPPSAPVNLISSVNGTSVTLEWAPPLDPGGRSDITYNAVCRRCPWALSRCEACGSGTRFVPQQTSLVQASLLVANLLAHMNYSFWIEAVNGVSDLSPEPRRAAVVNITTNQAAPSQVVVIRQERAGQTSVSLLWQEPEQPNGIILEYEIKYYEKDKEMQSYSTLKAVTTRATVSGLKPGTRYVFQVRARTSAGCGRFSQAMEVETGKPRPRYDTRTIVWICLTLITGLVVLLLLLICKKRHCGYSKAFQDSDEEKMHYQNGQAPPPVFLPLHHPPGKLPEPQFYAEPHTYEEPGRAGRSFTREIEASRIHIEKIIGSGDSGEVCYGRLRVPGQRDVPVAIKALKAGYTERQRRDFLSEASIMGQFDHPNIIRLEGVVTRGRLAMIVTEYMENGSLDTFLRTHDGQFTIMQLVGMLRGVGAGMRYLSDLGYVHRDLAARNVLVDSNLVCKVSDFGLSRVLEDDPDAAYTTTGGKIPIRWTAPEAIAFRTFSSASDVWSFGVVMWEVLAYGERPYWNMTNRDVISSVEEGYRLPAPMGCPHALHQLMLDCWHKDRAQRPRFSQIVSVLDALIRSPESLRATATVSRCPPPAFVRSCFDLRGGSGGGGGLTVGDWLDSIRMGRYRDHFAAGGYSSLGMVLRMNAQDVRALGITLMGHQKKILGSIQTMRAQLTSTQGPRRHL
The following applies: at 1 µM.

The target in test [11] is T4, Ephrin type-A receptor 8 (Homo sapiens). The following applies: at 10 µM.
Test [12] deals with T5, Ephrin type-B receptor 1 (Homo sapiens) (UniProt P54762).
T5 sequence (whole entry): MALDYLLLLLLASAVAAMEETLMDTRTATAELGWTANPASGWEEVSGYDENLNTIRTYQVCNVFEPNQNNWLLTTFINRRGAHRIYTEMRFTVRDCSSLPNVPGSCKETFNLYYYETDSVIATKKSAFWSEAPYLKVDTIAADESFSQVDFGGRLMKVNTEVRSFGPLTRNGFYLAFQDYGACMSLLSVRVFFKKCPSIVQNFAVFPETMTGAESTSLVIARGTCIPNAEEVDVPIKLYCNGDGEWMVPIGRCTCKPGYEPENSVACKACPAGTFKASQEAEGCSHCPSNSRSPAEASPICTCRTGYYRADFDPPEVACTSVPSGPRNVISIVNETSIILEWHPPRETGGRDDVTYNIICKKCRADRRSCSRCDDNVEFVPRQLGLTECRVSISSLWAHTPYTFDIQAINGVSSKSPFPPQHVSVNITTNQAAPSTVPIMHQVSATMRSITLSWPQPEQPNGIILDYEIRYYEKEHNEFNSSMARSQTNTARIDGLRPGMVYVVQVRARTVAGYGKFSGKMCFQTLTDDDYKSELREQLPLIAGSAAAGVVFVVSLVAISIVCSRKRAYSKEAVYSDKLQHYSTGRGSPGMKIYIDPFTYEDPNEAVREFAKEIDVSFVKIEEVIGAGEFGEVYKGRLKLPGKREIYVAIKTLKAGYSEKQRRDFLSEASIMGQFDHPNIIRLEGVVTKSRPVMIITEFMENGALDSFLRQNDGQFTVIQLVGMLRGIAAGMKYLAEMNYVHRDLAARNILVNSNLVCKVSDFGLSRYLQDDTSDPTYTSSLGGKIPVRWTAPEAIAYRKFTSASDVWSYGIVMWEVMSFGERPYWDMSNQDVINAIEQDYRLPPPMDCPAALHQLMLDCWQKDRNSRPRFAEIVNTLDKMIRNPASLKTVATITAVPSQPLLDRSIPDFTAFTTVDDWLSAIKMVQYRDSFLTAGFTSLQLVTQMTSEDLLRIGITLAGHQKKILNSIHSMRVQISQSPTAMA
The note with it: at 1 µM.

Test [13] deals with Ephrin type-A receptor 4 (Homo sapiens) (UniProt P54764). The following applies: at 1 µM.
Ephrin type-A receptor 4 (Homo sapiens), sequence (P54764 whole entry): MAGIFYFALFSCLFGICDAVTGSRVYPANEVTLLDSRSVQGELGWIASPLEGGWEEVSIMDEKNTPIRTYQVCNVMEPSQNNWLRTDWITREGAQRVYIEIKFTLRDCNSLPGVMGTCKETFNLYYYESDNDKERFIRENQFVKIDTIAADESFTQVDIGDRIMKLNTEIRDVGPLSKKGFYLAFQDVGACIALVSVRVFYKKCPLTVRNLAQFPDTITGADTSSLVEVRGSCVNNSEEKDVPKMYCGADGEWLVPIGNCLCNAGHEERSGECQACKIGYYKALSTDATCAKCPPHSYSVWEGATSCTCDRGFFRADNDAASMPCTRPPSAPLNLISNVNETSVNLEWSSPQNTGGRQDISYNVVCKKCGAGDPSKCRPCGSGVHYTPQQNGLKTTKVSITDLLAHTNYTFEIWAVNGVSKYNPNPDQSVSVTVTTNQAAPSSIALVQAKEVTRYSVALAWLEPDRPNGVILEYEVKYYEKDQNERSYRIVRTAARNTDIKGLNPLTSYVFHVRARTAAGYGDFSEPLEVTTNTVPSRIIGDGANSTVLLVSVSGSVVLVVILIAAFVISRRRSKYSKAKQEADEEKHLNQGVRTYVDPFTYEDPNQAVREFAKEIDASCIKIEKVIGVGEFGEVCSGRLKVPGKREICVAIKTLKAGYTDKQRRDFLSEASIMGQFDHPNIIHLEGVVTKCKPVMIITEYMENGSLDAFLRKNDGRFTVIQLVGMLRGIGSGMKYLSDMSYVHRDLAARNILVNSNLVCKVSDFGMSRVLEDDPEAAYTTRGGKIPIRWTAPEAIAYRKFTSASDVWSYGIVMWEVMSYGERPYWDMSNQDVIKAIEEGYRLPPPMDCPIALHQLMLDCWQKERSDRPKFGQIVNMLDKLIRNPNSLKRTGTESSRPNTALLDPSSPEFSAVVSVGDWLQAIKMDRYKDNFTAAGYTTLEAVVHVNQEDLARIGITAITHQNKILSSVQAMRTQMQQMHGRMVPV
Test [14] concerns the target Ephrin type-A receptor 5 (Homo sapiens) (UniProt P54756). The following applies: at 1 µM.
Test [15] has the same target. The following applies: at 10 µM.
In test [16] the target is T6, Serine/threonine-protein kinase 17A (Homo sapiens) (UniProt Q9UEE5).
T6 sequence (whole entry): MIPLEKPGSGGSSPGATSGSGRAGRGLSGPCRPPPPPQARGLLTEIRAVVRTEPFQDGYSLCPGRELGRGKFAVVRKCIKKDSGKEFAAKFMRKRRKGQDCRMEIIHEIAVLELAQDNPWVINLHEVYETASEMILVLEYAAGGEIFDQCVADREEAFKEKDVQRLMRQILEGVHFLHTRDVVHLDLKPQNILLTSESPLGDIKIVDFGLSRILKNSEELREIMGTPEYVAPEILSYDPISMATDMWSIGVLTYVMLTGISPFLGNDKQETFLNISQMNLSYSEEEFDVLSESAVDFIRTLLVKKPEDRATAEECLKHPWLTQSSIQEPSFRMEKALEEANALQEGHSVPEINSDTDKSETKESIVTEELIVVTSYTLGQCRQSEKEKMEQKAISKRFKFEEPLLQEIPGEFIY
The note with it: at 10 µM.

The target of test [17] is T1, Dual specificity tyrosine-phosphorylation-regulated kinase 2 (Homo sapiens). The note with it: at 1 µM.

Ephrin type-A receptor 7 (Homo sapiens), sequence (Q15375 28-998 limits assumed): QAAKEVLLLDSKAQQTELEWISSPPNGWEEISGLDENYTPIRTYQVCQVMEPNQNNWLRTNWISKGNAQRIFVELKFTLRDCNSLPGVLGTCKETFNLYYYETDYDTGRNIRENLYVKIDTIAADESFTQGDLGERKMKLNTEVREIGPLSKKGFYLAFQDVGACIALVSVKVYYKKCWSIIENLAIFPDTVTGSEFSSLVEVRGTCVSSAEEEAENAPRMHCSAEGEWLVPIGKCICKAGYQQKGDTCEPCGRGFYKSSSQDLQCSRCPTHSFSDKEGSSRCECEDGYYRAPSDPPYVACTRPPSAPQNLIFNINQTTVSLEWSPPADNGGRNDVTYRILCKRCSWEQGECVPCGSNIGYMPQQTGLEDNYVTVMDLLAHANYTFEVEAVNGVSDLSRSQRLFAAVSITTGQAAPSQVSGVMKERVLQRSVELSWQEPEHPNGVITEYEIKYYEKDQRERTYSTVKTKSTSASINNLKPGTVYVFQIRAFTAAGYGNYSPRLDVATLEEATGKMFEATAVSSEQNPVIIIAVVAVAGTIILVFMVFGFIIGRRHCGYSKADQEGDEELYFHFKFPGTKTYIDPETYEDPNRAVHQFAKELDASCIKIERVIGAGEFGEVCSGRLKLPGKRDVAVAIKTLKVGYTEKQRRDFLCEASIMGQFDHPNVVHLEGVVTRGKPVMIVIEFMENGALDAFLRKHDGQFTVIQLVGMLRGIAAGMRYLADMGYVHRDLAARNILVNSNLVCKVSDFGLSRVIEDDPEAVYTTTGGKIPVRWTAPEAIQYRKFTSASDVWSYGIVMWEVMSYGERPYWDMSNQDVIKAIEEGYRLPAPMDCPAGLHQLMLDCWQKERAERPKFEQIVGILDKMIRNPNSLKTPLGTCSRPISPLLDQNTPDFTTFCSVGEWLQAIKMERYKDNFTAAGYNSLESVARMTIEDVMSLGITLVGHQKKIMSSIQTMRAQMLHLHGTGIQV
Ephrin type-A receptor 5 (Homo sapiens), sequence (P54756 whole entry): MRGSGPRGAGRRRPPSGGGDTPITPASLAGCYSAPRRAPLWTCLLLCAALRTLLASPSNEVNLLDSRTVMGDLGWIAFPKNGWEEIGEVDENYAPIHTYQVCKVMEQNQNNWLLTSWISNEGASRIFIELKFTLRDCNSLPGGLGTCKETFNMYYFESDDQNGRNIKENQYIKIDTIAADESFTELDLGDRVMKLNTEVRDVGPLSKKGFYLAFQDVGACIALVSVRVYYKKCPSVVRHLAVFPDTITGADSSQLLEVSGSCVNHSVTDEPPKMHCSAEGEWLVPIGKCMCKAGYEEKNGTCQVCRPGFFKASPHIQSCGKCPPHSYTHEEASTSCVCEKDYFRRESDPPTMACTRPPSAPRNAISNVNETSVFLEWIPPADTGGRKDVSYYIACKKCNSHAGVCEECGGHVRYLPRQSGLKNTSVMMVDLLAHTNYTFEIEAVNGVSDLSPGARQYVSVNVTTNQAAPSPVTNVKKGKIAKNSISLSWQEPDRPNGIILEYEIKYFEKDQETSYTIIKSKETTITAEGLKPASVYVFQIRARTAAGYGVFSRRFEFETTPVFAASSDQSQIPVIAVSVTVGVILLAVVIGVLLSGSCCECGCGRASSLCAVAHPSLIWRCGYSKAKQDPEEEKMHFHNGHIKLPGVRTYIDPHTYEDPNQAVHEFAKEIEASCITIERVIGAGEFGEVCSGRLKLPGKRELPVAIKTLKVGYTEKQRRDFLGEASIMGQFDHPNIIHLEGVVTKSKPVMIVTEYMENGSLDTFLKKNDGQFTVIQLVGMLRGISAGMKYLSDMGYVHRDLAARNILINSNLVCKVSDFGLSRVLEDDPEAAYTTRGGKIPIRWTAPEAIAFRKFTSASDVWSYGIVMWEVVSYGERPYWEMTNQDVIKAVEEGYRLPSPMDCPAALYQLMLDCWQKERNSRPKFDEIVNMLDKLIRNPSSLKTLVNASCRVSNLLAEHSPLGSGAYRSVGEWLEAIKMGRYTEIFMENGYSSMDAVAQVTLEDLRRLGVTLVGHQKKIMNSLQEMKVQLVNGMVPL

Usually residual activity stands for the signal under treatment as a percentage of the control signal. For `CN(C)S(=O)(=O)c1ccc2c(c1)/C(=C/c1cc3c([nH]1)CCCC3)C(=O)N2`, the residual activity in test [1] is 91%; in test [2], 96%; in test [3], 96%; in test [4], 89%; in [5], 91%; in [6] it was 77%. Moreover, the residual activity in [7] worked out at 92%; in test [8], 94%; in test [9], 79%; in test [10] it was 96%; in test [11], 85%; in [12] it was 73%.
On to `COc1ccc(CNC(=O)Nc2ncc([N+](=O)[O-])s2)cc1`, for which the residual activity in test [13] turned out to be 100%; in test [7], 102%; in [14] it was 114%; in test [15], 102%; in [9], 80%; in [12] it was 111%.
On to `O=C1Nc2ccccc2/C1=C\c1c(Cl)[nH]c2ccccc12`, for which the residual activity in [16] amounted to 85%; in test [2], 87%; in [3], 72%; in test [14] it was 118%.
As to `O=C(NC(NC(=S)Nc1ccc(F)c([N+](=O)[O-])c1)C(Cl)(Cl)Cl)C(c1ccccc1)c1ccccc1` (stereo not drawn), the residual activity in [17] worked out at 98%; in test [1] it was 100%; in test [2], 104%; in test [3], 92%; in test [13] it was 96%; in test [14], 104%. In addition, the residual activity in test [15] came out at 91%; in test [8], 102%; in test [9] it was 99%; in test [10], 103%; in test [12], 97%.
